These results are taken from PubChem BioAssay (NCI).

This is part of a sample that, as a whole, favours compounds with a hit. Of some 83,000 tested, about 20% had one in any assay.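 The test compound was applied at a single concentration to cells in 96-well plates for 48 hours, and percent growth was recorded.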 Values without a mark were called inactive. The source made the active and inactive calls. How the source made its calls: active means growth percent below 10; inactive means the rest.

Test systems include HCT-15 colon; HT29 colon; SNB-75 CNS; SNB-19 CNS; PC-3 prostate; SK-MEL-5 melanoma; UACC-62 melanoma; LOX IMVI melanoma; SK-MEL-28 melanoma; SK-MEL-2 melanoma; SN12C renal; UO-31 renal; TK-10 renal; ACHN renal; CAKI-1 renal; A498 renal; MOLT-4 leukemia; CCRF-CEM leukemia; EKVX NSCLC.
Common to all, as to assay: NCI-60 one-dose screen, 48 h (100 = growth as untreated, 0 = no growth, -100 = all killed)
Conditions in all cases: 10 µM unless noted

`CSc1nc2nc3c(nc2c(=O)n1C)C(=O)c1ccccc1C3=O`: the growth in the test on HCT-15 colon is -72.1% (active); in the test on HT29 colon, -21.1% (active); in the test with SNB-75 CNS, -98.3% (active); with SNB-19 CNS, -66.2% (active); in the test on PC-3 prostate it was -6.56% (active); in the test with SK-MEL-5 melanoma it was -96.4% (active). Besides, the growth with UACC-62 melanoma was -68.2% (active); in the test on LOX IMVI melanoma, -70.9% (active); in the test on SK-MEL-28 melanoma, -60.7% (active); in the test on SK-MEL-2 melanoma it was -64.9% (active); with SN12C renal, -76.7% (active); in the test with UO-31 renal, -86.1% (active). In addition, the growth is -79.1% (active) in the test on TK-10 renal; -95% (active) in the test on ACHN renal; -35.3% (active) with CAKI-1 renal; -75.3% (active) with A498 renal; -11.9% (active) in the test on MOLT-4 leukemia.

In the case of `CCCCCCCCCCCCCCCCCC1=NC(C)(CO)CO1` (centres undefined), the growth is 92.4% in the test on HCT-15 colon; 92.8% with HT29 colon; 120% in the test with SNB-75 CNS; 101% in the test on SNB-19 CNS; 73.4% in the test on PC-3 prostate; 97.1% in the test on SK-MEL-5 melanoma. The growth in the test on UACC-62 melanoma is 86.7%; with LOX IMVI melanoma it was 98%; in the test on SK-MEL-28 melanoma, 109%; in the test with SK-MEL-2 melanoma, 91.3%; in the test on SN12C renal it was 94.2%; with UO-31 renal, 76.3%. In addition, the growth was 87.1% in the test on TK-10 renal; 91% in the test with ACHN renal; 85.5% in the test on CAKI-1 renal; 104% with A498 renal; 93.8% in the test on MOLT-4 leukemia.

On to `O=c1ncc(-c2ccc(C(F)(F)F)cc2)c(NC2CCCCCC2)[nH]1`, for which the growth in the test with HCT-15 colon was 103%; in the test on HT29 colon it was 56.5%; in the test on SNB-75 CNS it was 87%; in the test with SNB-19 CNS, 54.9%; in the test on PC-3 prostate it was 25.7%; with SK-MEL-5 melanoma, 20.9%. The growth is 29.6% with UACC-62 melanoma; 57.9% in the test on LOX IMVI melanoma; 49.3% in the test on SK-MEL-28 melanoma; 50.9% in the test on SK-MEL-2 melanoma; 45.9% with SN12C renal; 52.3% in the test on UO-31 renal. Moreover, the growth in the test on TK-10 renal is 65.1%; in the test on ACHN renal it was 24.4%; with CAKI-1 renal it was 93%; with A498 renal it was 84.4%; in the test on CCRF-CEM leukemia, 46.4%; in the test on MOLT-4 leukemia, 77.7%.

With `c1ccc2nc(Cn3c[n+](Cc4ccc5ccccc5n4)c4ccccc43)ccc2c1`, the growth with HCT-15 colon was 98.7%; in the test on HT29 colon it was 15.5%; in the test on SNB-75 CNS, 41.4%; in the test on SNB-19 CNS, 30.5%; in the test on PC-3 prostate, 14.6%; in the test on SK-MEL-5 melanoma, -83.9% (active). Besides, the growth in the test with UACC-62 melanoma is -16.4% (active); in the test on LOX IMVI melanoma, 25.8%; in the test with SK-MEL-28 melanoma it was 39.4%; in the test on SK-MEL-2 melanoma, 28.9%; with EKVX NSCLC it was 74.7%; in the test on SN12C renal it was 22.7%. For the same molecule, the growth with UO-31 renal is 79.5%; with ACHN renal it was 103%; in the test with A498 renal, 51.1%; in the test on CCRF-CEM leukemia, 34.9%; in the test on MOLT-4 leukemia, 31.9%.

Consider `Cc1cn(C(C=O)OC(C=O)CO)c(=O)[nH]c1=O` (centres undefined), for which the growth in the test on HCT-15 colon is 102%; in the test with HT29 colon it was 110%; in the test on SNB-75 CNS it was 75.1%; in the test on SNB-19 CNS it was 101%; with PC-3 prostate, 102%; with SK-MEL-5 melanoma it was 105%. Also, the growth in the test with UACC-62 melanoma was 106%; in the test with LOX IMVI melanoma, 103%; in the test with SK-MEL-28 melanoma, 99.1%; in the test with SK-MEL-2 melanoma it was 104%; in the test on SN12C renal it was 102%; in the test on UO-31 renal, 88.6%. Moreover, the growth was 107% with ACHN renal; 105% in the test with CAKI-1 renal; 111% in the test on A498 renal; 98.4% in the test with CCRF-CEM leukemia; 104% in the test on MOLT-4 leukemia.

With `COc1ccc2c(c1)sc1nc(-c3ccc(Br)cc3)cn12`, the growth was 110% in the test on HCT-15 colon; 108% with HT29 colon; 112% with SNB-75 CNS; 115% in the test on SNB-19 CNS; 101% in the test with PC-3 prostate; 76.4% in the test with SK-MEL-5 melanoma. For the same molecule, the growth with UACC-62 melanoma is 86.2%; with LOX IMVI melanoma, 99.1%; with SK-MEL-28 melanoma, 112%; with SK-MEL-2 melanoma, 106%; in the test with EKVX NSCLC it was 113%; in the test with SN12C renal it was 104%. Further, the growth is 133% with TK-10 renal; 110% in the test on ACHN renal; 96.4% in the test with CAKI-1 renal; 84.4% with A498 renal; 109% in the test on CCRF-CEM leukemia; 104% with MOLT-4 leukemia.

As for `O=C(CN1CCN(c2ccc(Cl)cc2)CC1)N1CCN(c2nnc(-c3ccccc3)c(-c3ccccc3)n2)CC1`, the growth in the test on HCT-15 colon is 42.3%; with HT29 colon, 29.2%; in the test with SNB-75 CNS it was 65.8%; in the test on SNB-19 CNS it was 60%; in the test on PC-3 prostate, 12.1%; in the test with SK-MEL-5 melanoma, -9.45% (active). Besides, the growth in the test with UACC-62 melanoma is 53%; in the test with LOX IMVI melanoma, 38.5%; in the test with SK-MEL-28 melanoma it was 83%; with EKVX NSCLC, 29.9%; with SN12C renal, 49.5%; in the test with UO-31 renal, 14.6%. Moreover, the growth in the test on TK-10 renal is 68.8%; in the test with ACHN renal, 39.3%; with CAKI-1 renal, 92.6%; with A498 renal, 45.4%; in the test on CCRF-CEM leukemia, 20.4%; in the test with MOLT-4 leukemia it was -35.1% (active).

For `COc1ccc(OC)c2c1CCC1(C2)NC(=O)NC1=O` (centres undefined), the growth in the test with HCT-15 colon was 93.6%; with HT29 colon, 104%; with SNB-75 CNS it was 86.2%; in the test on SNB-19 CNS, 98.8%; in the test with PC-3 prostate it was 94.8%; with SK-MEL-5 melanoma, 101%. Besides, the growth in the test with UACC-62 melanoma was 103%; with LOX IMVI melanoma it was 100%; in the test with SK-MEL-28 melanoma, 106%; with SK-MEL-2 melanoma it was 118%; with SN12C renal it was 97.3%; in the test on UO-31 renal, 82.3%. Besides, the growth in the test on TK-10 renal was 114%; in the test with ACHN renal, 103%; with CAKI-1 renal, 91.3%; in the test on A498 renal it was 104%; in the test on MOLT-4 leukemia, 104%.

In the case of `CC(=O)N1N=C(c2ccc(Cl)cc2)CC1c1c(C)nn(-c2ccccc2)c1N(C)Cc1ccccc1` (centres undefined), the growth was 71% with HCT-15 colon; 58.5% in the test with HT29 colon; 80.3% with SNB-75 CNS; 64.4% in the test with SNB-19 CNS; 39.3% in the test on PC-3 prostate; 70.3% with SK-MEL-5 melanoma. Further, the growth is 51% with UACC-62 melanoma; 84.1% in the test on LOX IMVI melanoma; 88.1% in the test on SK-MEL-28 melanoma; 76.4% with EKVX NSCLC; 63.2% in the test on SN12C renal; 50.2% in the test with UO-31 renal. Further, the values for the growth with A498 renal, with CCRF-CEM leukemia and with MOLT-4 leukemia were 71.6%, 73% and 44.4%, respectively.
